Data as given in PubChem BioAssay (Tox21).
Results filed as inconclusive are left out. Unmarked numbers belong to inactive results. Calls come from the whole dose curve; as a rule, active = well fitted activation curve with a large enough effect in the repeat runs; inconclusive = weak or mixed curves; inactive = flat fitted curve, though single readings scatter.

Experiment: A CellTox Green Cytotoxicity Assay to monitor cytotoxicity in HepG2 cells - 24 hour (AID 1224878); note: nearly all actives have a fitted effect of over 45% in size
Conditions: CellTox Green fluorescence; series mostly up to 76.8 µM; cytotoxicity: at the top concentration
Source text: National Center for Advancing Translational Sciences [NCATS]
NIH Chemical Genomics Center [NCGC]
U.S. Environmental Protection Agency [EPA]
National Institutes of Environmental Health Sciences [NIEHS]
National Toxicology Program [NTP]
Cell-based models are critical for drug discovery. Determining the natural cytotoxic effects resulting from test compounds is an essential research activity. A CellTox Green Cytotoxicity Assay to monitor cytotoxicity in real time of continues cell culture during 40 hours of the compound treatment was used to screen Tox21 10K library compounds in HepG2 cells. CellTox Green Cytotoxicity Assay is a nonlytic, homogeneous, biofluorescent method to measure cytotoxicity in cell culture after experimental manipulation. The assay system uses a proprietary asymmetric cyanine dye that is excluded from viable cells but preferentially stains the dead cell's DNA. […] Viable cells produce no appreciable increases in fluorescence. Therefore, the fluorescence signal produced by the binding interaction with dead cell DNA is proportional to cytotoxicity.
The mixture of HepG2 cell suspension and reagents were dispensed at 600cells/6 ul/well in 1536-well tissue culture treated black solid bottom plates using a Multidrop dispenser. After the assay plates were incubated at a 37 C/5% CO2 incubator for 5 hours, 23 nL of compounds dissolved in DMSO, positive and negative controls was transferred to the assay plate by a pintool work station. The plates were incubated at 37 C for 40 hours. The fluorescence intensity were measured at 0h, 8h, 16h, 24h, 32h and 40h time points using ViewLux plate reader during compound treatment.
% is set by controls: 0 for no effect and ±100 for the full control effect.

| Structure (SMILES) | cytotoxicity |
| --- | --- |
| C=CCCC(=O)O | 4.93% |
| COCCOCC(OC)OC | 10.9% [at 35.3 µM] |
| CCCCOCCOC(=O)COc1cc(Cl)c(Cl)cc1Cl | -6.96% |
| CC1=C(C/C=C(\C)CCC[C@H](C)CCC[C@H](C)CCCC(C)C)C(=O)c2ccccc2C1=O | 4.46% [at 35.3 µM] |
| NC(N)=NCCN1CCCCCCC1 | -13.4% [at 0.29 µM] |
| Cc1nc(C2CCCCC2)c(-c2ccc(S(N)(=O)=O)c(F)c2)o1 | 1.2% [at 35.3 µM] |
| COc1cc(C(=O)OC(COCCC(C)C)CN2CCOCC2)cc(OC)c1OC (stereo not given) | -0.844% [at 35.3 µM] |
| O=C(O)Cc1csc(-c2ccc(Cl)cc2)n1 | -0.0314% [at 35.3 µM] |
| CCC(C)(CN(C)C)OC(=O)c1ccccc1 (stereo not given) | -2.69% [at 35.3 µM] |
| CCOC(=O)C(=O)CCCCCCl | 0.402% [at 35.3 µM] |
| O=C1NC(=O)C2CC=CCC12 (stereo not given) | 15.3% |
| CCOCC(C)O (stereo not given) | -7.13% |
| Nc1ccncc1N | -2.18% [at 35.3 µM] |
| CC(=O)Nc1ccc(OCC(O)CNC(C)C)cc1 (stereo not given) | -10.9% [at 35.3 µM] |
| CCOc1c(N2CCOCC2)cnn(C)c1=O | -10.6% [at 35.3 µM] |
| O=C1CCCCCCCCCCCCCCO1 | 20% |
| CC(C)(C)C(=O)Oc1ccc(S(=O)(=O)Nc2ccccc2C(=O)NCC(=O)O)cc1 | 3.13% [at 35.3 µM] |
| CCCCOC(=O)CCC(C)=O | -7.7% |
| CC1=NS(=O)(=O)c2cc(Cl)ccc2N1 | -4.15% [at 35.3 µM] |
| CCOC(=O)C1=NOC(c2ccccc2)(c2ccccc2)C1 | -3.58% |

| Structure (SMILES) | cytotoxicity |
| --- | --- |
| CCCCCCCCN1CCCC1=O | 0.463% |
| CC[N+](CC)(CC(=O)Nc1c(C)cccc1C)Cc1ccccc1 (tested in a mixture with another compound) | 1.22% [at 35.3 µM] |
| CC1=CCC(O)(C(C)C)CC1 (stereo not given) | 0.444% |
| CCCC[N+](C)(CCCC)CCCC | -6.37% |
| CO[C@@]1(NC(=O)C(C(=O)O)c2ccc(O)cc2)C(=O)N2C(C(=O)O)=C(CSc3nnnn3C)CO[C@@H]21 (stereo not given in full) | -10.8% [at 35.3 µM] |
| CCCOC(=O)CC | -5.37% |
| CC1=CC(=O)[C@H]2C[C@@H]1C2(C)C | -2.69% |
| CCCCCCCCCCCCSC | -0.139% |
| C1CCC2=NCCCN2CC1 | 1.16% |
| C[C@@H]1CCC[C@H](C)N1 | 0.961% [at 35.3 µM] |
| C[C@@H]1C[C@H]2[C@@H]3C[C@H](F)C4=CC(=O)C(Cl)=C[C@]4(C)[C@@]3(F)[C@@H](O)C[C@]2(C)[C@@]1(O)C(=O)CO | 1.63% [at 35.3 µM] |
| CCCCOCCOC(=O)CCCCCCCCC(=O)OCCOCCCC | 5.71% |
| CC(C)COC(=O)c1ccc(N)cc1 | -9.13% [at 35.3 µM] |
| CCCCCCCCCCOc1cc2c(=O)c(C(=O)OCC)c[nH]c2cc1OCC | 2.18% [at 6.97 µM] |
| C1CCC2(CCCCO2)OC1 | 9.23% |
| CCOC(=O)CCC(=O)OCC | -7.11% |
| CC(=O)N1C[C@H](O)C[C@H]1C(=O)O | -19.4% [at 35.3 µM] |
| CCN[C@H]1C[C@H](C)S(=O)(=O)c2sc(S(N)(=O)=O)cc21 | -1.48% [at 35.3 µM] |
| CCOc1ccccc1OCC | -9.12% |
| CC(C)[C@H]1CC[C@@H](C)CC1=O | -2.93% |
